PTPN22 inh 2 = blocks human PTPN22 phosphatase activity; 96,000 compounds, 0.21% hits; AID 640; Q9Y2R2; recombinant LYP catalytic domain, DiFMUP fluorescence; inhibition, % at 2 µM;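 active means inhibition at 2 µM at or above a set limit, the screen mean plus 3 SD, cut at about 24% in these data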;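 further: 0% = DMSO with enzyme and 100% = enzyme fully blocked by orthovanadate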
Target sequence (Q9Y2R2 whole entry, looked up, the tested form may be a part): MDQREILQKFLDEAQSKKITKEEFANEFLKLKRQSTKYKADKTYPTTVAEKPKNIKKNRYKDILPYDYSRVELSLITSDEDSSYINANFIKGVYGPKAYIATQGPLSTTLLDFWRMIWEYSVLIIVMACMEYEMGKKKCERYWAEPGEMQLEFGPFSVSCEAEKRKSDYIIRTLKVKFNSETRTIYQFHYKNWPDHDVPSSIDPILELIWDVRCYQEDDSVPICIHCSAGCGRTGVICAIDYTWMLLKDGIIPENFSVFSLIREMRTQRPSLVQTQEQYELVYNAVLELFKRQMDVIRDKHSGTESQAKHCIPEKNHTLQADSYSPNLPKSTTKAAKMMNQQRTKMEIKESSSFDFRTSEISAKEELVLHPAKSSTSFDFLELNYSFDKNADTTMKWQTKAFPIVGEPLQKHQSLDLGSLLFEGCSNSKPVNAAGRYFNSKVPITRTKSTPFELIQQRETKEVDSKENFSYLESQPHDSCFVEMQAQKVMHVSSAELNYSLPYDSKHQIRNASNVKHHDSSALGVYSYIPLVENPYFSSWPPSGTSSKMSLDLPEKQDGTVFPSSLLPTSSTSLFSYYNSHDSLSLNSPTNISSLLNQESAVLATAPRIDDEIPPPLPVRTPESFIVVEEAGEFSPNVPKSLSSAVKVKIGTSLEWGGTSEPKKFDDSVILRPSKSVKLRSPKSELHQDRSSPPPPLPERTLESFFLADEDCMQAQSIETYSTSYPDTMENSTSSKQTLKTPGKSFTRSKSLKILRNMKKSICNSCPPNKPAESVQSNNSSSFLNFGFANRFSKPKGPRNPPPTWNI
PTPN22 act = activators of human LYP (PTPN22) phosphatase. recombinant LYP, DiFMUP fluorescence; 0 = plate median, 100 = signal doubled. activation, % at 2 µM. 96,000 compounds, 0.11% hits. AID 697;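 active means activation at 2 µM above a set limit, the mean plus 5 SD, cut at about 37% in these data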
MRP1 act = MRP-1 activation | H69AR cells + doxorubicin, viability rescue, CellTiter-Glo | viability increase, % at 10 µM | 140,000 compounds, 0.61% hits;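 active means viability gain under doxorubicin at or above a set limit, the compound median plus 3 SD, cut at about 4.7% in these data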;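 further: MRP-1 overexpressing cells given doxorubicin 25 µM after compound pretreatment; 18-22 h compound pretreatment then 72 h with doxorubicin before readout; 0% = doxorubicin-only wells and 100% = vehicle-treated cells without doxorubicin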
PLAP act = activators of human placental alkaline phosphatase. AID 696. 96,000 compounds, 1.2% hits. P05187. activation fold at 20 µM. purified PLAP enzyme, luminescent substrate read-out; active compounds read high; in the data active means activation fold above about 2
MRP resist rev = MRP-mediated drug resistance reversal | 85,000 compounds, 0.04% hits | differential viability (reversal), % at 10 µM | H69AR cells + 2 uM doxorubicin, CellTiter-Glo, 72 h;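 active means viability drop by adding the cancer drug above about 55%, with treated viability meeting a 40% cutoff, limit read from the data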;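 further: viability without doxorubicin minus viability with 2 µM doxorubicin for each compound; larger differential means the compound sensitizes cells more to doxorubicin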
FAK blocker = FAK (human) kinase inhibition | Q05397 | biochemical FAK kinase activity assay | inhibition, %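 (tested at 7 µM)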 | 97,000 compounds, 0.84% hits | AID 727;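 further: 0% = DMSO and 100% = reference compound high control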
FAK inh conf = confirmation of human focal adhesion kinase (FAK) inhibitors; AID 794; inhibition, % at 7 µM; shares compounds with FAK blocker; 750 compounds, 28% hits; FAK kinase biochemical inhibition assay
An asterisk follows results filed as active; x = not tested or not shown. Shown are actives, neighbours in structure and some others; about 2.2% of the full set was active somewhere. Unless noted, no stated cut-off is given here; in the data, active means inhibition above about 19%; inactive means the rest.

SMILES	PTPN22 inh 2	PTPN22 act	MRP1 act	PLAP act	MRP resist rev	FAK blocker	FAK inh conf
COc1ccccc1OCCC(=O)OCC(=O)NC(C)c1ccccc1 (stereo not given)	x	x	2.7	x	x	x	x
CCOc1cc(/C=C2/NC(=S)NC2=O)ccc1OCc1ccc([N+](=O)[O-])cc1	4.9	-6.9	-2.6	1.7	x	41.0*	22.4*
CCCC(=O)Nc1ccc2c(c1)c1ccccc1n2CC	x	x	1.0	x	x	x	x
O=C(Cn1c(=O)n(Cc2ccco2)c(=O)c2c3c(sc21)CCCCC3)Nc1ccccc1	20.7	-18.7	0.1	1.1	-2.9	32.0*	3.5
O=c1c(O)c(-c2cccs2)oc2ccc(Cl)cc12	0.1	-1.2	-3.6	1	-15.3	8.8	x
Cc1nn(CC(=O)Nc2ccc3c(c2)oc2ccccc23)c(=O)c2ccccc12	-1.4	-0.4	-6.0	0.9	0.6	28.8*	16.4
Cc1ccc(NC(=O)c2ccc(OC(=O)CCN3C(=O)c4ccccc4C3=O)cc2)cc1	4.2	-1.4	-2.2	1	2.3	19.5*	11.2
CCCCNC(=O)Nc1nnc(-c2ccc(OCC)cc2)o1	6.6	-5.5	0.6	1.1	-28.6	-0.8	x
CCc1nc(SCC(=O)c2ccc3c(c2)OCCO3)c2ccccc2n1	-0.4	3.6	-2.3	1.2	x	22.4*	8.0
Cn1c(SCC(=O)Nc2ccc3nc(SCC(=O)N4CCCC4)sc3c2)nnc1-c1ccccc1	12.2	-10.4	-1.6	1.6	x	25.0*	8.6
NC(=O)c1c(NC(=O)C2c3ccccc3Oc3ccccc32)sc2c1CCCCC2	x	x	-3.0	x	x	x	x
COc1ccccc1NC(=O)c1nn(-c2ccc(Cl)cc2)ccc1=O	7.3	-4.1	-0.6	1.2	x	24.9*	3.0
CC(=O)N1CCN(c2ccc(Nc3ncnc4c3oc3ccccc34)cc2)CC1	13.0	-13.8	-2.7	1.8	-10.2	23.8*	16.3
O=C(NCCc1ccc2c(c1)OCCO2)c1ccc(F)cc1	x	x	4.2	x	x	x	x
Cc1cccc2nc(-c3ccccc3)nc(N[C@@H](CO)c3ccccc3)c12	x	x	-4.4	x	x	x	x
COCCCNc1c2c3c(cccc3[nH]c1=O)C(=O)c1ccccc1-2	-3.7	3.1	-4.7	1	-36.5	20.3*	9.8
Brc1ccc(C2=NC(Cc3ccccc3)CO2)cc1 (stereo not given)	x	x	0.9	x	x	x	x
C=CCOc1ccc(C(=O)CC)cc1OC	x	x	2.0	x	x	x	x
CCOC(=O)c1cnn(-c2ncnc3sc4c(c23)CCC4)c1N	1.9	-2.3	-4.3	1.2	-7.5	25.6*	17.1
O=C(CSc1nc2ccccc2o1)Nc1ccc(N2CCOCC2)cc1	-6.9	3.6	0.0	1	x	4.3	x
Oc1ccc(O)c(-c2cnns2)c1	x	x	0.4	x	x	x	x
CCCc1cc(C(N)=O)c(NC(=O)C2CCCO2)s1 (stereo not given)	7.5	-10.7	-1.5	1	4.0	0.9	x
COC(=O)c1ccccc1NC(=O)Cn1nc2n(C)c3ccccc3n2c(=O)c1=O	x	x	-1.0	x	x	x	x
Cc1ccc(C)c(-n2c(-c3csc(C)c3C)n[nH]c2=S)c1	x	x	-1.1	x	x	x	x
COCC(C)N=C1NN=C(c2c[nH]c3ccccc23)CS1 (stereo not given)	x	x	-1.7	x	x	x	x
SMILES	PTPN22 inh 2	PTPN22 act	MRP1 act	PLAP act	MRP resist rev	FAK blocker	FAK inh conf
O=C(Nc1ccc2c(c1)OCCO2)C1CCN(S(=O)(=O)c2cccc3nsnc23)CC1	-5.1	2.7	-1.5	1.1	14.2	-4.1	x
Cc1ccc2cc3cc(C(=O)NCc4ccc5c(c4)OCO5)oc3nc2c1	10.6	-11.1	-5.6	0.9	-10.4	27.9*	19.9*
CCCCN(C(=O)NC(=O)Nc1ccc(C)cn1)S(C)(=O)=O	x	x	-0.3	x	x	x	x
O=C1N/C(=N\N=C\c2ccccn2)SC1Cc1cccc(SC(F)F)c1 (stereo not given)	4.5	-0.1	-0.8	1.4	x	0.1	x
O=C(NCc1ccc2c(c1)OCO2)c1cc2ccccc2o1	-0.3	-1.3	0.0	0.6	x	4.5	x
CCOC(=O)C(C)Sc1cc(CS(=O)(=O)c2ccccc2)nc(-c2ccccc2)n1 (stereo not given)	10.0	-6.3	-1.4	1.2	x	3.1	x
Cc1cccc(N2CSC3=C(C#N)C(c4ccc(C)o4)CC(=O)N3C2)c1 (stereo not given)	13.6	-13.2	-3.1	1.7	-108.1	24.4*	8.5
O=C(N/N=C/C=C/c1ccccc1)c1cc2c(ccc3ccccc32)o1	32.3*	-30.8	-1.7	1.1	x	41.9*	17.4
O/N=C/c1cc(Br)ccc1OCc1cccc(F)c1	3.9	1.5	-1.5	0.6	x	19.8*	5.7
CCN(CC)c1ccc2cc(-c3nc4ccccc4[nH]3)c(=O)oc2c1	3.6	-6.0	-5.8	0.9	0.9	52.7*	31.2*
CCc1ccc(OCC(=O)N/N=C2\CC(=O)c3ccccc32)cc1	12.7	-12.1	-5.2	2.4*	x	31.9*	2.3
Cc1nn2c(c1-c1ccccc1)NC1=C(C(=O)CCC1)C2c1ccccc1 (stereo not given)	7.2	-4.7	-4.2	1.2	8.3	24.6*	21.5*
CCOc1c(Br)cc(C2NS(=O)(=O)N=C3CCCCCN32)cc1OC (stereo not given)	10.0	-12.7	-4.0	1	-38.7	47.2*	-0.2
CCCOC(=O)C1=C(C)NC2=C(C(=O)CCC2)C1c1cccs1 (stereo not given)	7.2	-7.9	-1.3	0.9	16.6	12.7	x
COc1ccc(NC(=O)c2ccc3ccccc3n2)cc1S(=O)(=O)N1CCCCC1	x	x	-2.5	x	x	x	x
CC(=O)NCC(=O)OC(C(=O)c1ccccc1)c1ccc(Cl)cc1 (stereo not given)	x	x	-2.5	x	x	x	x
CCC1(CC)NC(=O)N(CC(=O)Nc2sc3c(c2C(N)=O)CCC3)C1=O	3.2	-5.7	-2.7	1.5	13.0	28.2*	6.3
C=C(c1cccc2ccccc12)P(=O)(O)O	2.0	1.8	0.6	0.8	13.8	29.4*	20.2*
Cc1[nH]c2ccccc2c1C(=O)CSC(=S)N1CCCCC1	x	x	-1.2	x	x	x	x
CCc1ccccc1NC(=O)CSc1nc2n[nH]c(C)c2c(=N)n1-c1ccc(OC)cc1	x	x	-4.3	x	6.3	x	x
COc1ccc(CN(C(=S)Nc2ccccc2)C2CC(=O)N(c3ccc(Cl)cc3)C2=O)cc1 (stereo not given)	4.8	-2.0	-5.5	0.9	x	87.3*	1.0
O=C(Cn1c(=O)n(Cc2ccco2)c(=O)c2c3c(sc21)CCCCC3)c1ccccc1	15.9	-13.6	-2.3	1	8.0	30.4*	3.0
O=C1Nc2ccc(S(=O)(=O)NCc3ccco3)c3cccc1c23	-16.8	11.6	x	x	-9.1	19.4*	0.6
Cc1cc(C)n(-c2nc(Nc3ccccc3)nc(-n3nc(C)cc3C)n2)n1	2.4	-2.8	-3.1	1.1	13.1	25.7*	8.8
O=C(Oc1ccc(Cl)c2cccnc12)N1CCOCC1	-8.3	8.1	-3.6	0.9	x	1.9	x
CC(C)(C)c1nc2ccccc2c2nnc(SCC(=O)Nc3nc4ccccc4s3)n12	20.6	-19.0	-1.9	1.2	x	23.1*	5.9
COc1ccc(/C=N/NC(=O)Nc2cccc3nsnc23)c(OC)c1	-0.3	-1.7	0.5	0.9	x	25.6*	3.0

Assay outcomes: PubChem BioAssay, several laboratories
